Measured values from PubChem BioAssay AID485344 (National Center for Advancing Translational Sciences (NCATS), 2010).
Screen size: about 340,000 compounds; about 6,900 (2%) were called active. The entries come from a sample that favours actives as a whole. A number with no mark means an inactive call. Rule as the data show it: active = inhibition above about 30%; inactive = below that, where a call was filed.

Each compound was assayed against D(2) dopamine receptor (Homo sapiens) (UniProt P14416) (assay: HTS Assay for Allosteric Antagonists of the Human D2 Dopamine Receptor: Primary Screen for Antagonists). Conditions: HEK293 TREx D2 cells, calcium flux, dopamine EC80; at 10 µM; stronger effect = higher value.
Sequence of D(2) dopamine receptor (Homo sapiens) (P14416 whole entry, looked up): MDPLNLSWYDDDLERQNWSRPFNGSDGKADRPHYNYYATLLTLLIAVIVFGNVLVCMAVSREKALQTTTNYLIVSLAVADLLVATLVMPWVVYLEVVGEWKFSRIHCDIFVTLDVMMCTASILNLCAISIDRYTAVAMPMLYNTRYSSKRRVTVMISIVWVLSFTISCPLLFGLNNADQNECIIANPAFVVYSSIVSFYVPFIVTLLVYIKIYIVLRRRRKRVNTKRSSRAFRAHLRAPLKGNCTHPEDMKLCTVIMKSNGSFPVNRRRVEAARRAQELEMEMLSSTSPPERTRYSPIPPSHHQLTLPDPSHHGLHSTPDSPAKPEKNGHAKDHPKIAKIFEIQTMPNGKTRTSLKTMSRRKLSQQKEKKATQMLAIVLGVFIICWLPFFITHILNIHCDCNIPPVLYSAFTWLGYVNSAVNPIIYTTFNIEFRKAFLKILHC
Text: NIH Chemical Genomics Center [NCGC] NIH Molecular Libraries Probe Centers Network [MLPCN] MLPCN Grant: NS064831-01 Assay Submitter (PI): David Sibley Dopamine receptors (DARs) are involved in the etiology and/or therapy of a number of neuropsychiatric and endocrine disorders. For instance, all receptor-based antiparkinsonian drugs work via stimulating the D2 DAR subtype whereas all FDA-approved antipsychotic agents are antagonists of this receptor. […] There are three different types of allosteric modulators that we are seeking, two of which will stimulate or augment receptor signaling, allosteric agonists and potentiators, while the third, allosteric antagonists, will attenuate receptor signaling. The present primary screening assay measures compound antagonism after an EC80 addition of dopamine by tracking calcium flux in a […], inducible Hek293 Trex D2 cell line.
Freshly passaged cells are plated in 1536 well black, clear bottom plates at a density of 4000 cells/well in 3 ul of complete media containing 1x tetracycline inducer. After an overnight incubation at 30 C in 5% CO2, cells are loaded with 2 ul of the no wash Calcium Assay Kit (ABD Bioquest) and incubated at room temperature for 30 to 90 minutes. Agonist read: A 10 cycle (1 second/cycle) baseline measurement is taken and then the FDSS online 1536 pintool delivers 23 nl of compound library (as well as dopamine controls) to the plate. The plate is measured for kinetically at 1 cycle/sec for 180 seconds. Following the 180 second read, 1 ul of an EC80 (negative modulation assay) is delivered by an onboard pipette head. Measurements are taken kinetically for an additional 180 seconds.
Also: 0% is about no effect.

Compound | inhibition
CSCCC(NC(=O)c1ccc(Cl)cc1Cl)C(=O)NNC(=O)c1csc(N2CCOCC2)n1 (centres undefined) | 33.7% (active)
Cc1ccc(S(=O)(=O)NCCC(=O)NC2CCN(Cc3ccccc3)CC2)cc1 | 27.4%
CC(C)c1csc(CN2CCC(CO)(Cc3ccccc3)CC2)n1 | 0.256%
CC(NC(=O)c1cc(-c2ccccc2)on1)c1ccccc1 (centres undefined) | 11.6%
Cc1ccc(Cl)cc1NC(=O)COC(=O)CC(C)(C)C | 40.7% (active)
CC(C)(COC(=O)Nc1ccccc1)COC(=O)Nc1ccccc1 | -9.72%
O=C(Cc1csc(Nc2nc(=S)[nH]c3ccccc23)n1)NCCCN1CCN(c2cccc(Cl)c2)CC1 | 69.4% (active)
O=c1nc2s/c(=C\c3ccco3)c(=O)n2nc1Cc1ccccc1 | -1.5%
O=C(NC1CCCCC1)c1cc(C2CC2)on1 | -9.03%
CC1(C)CC(=O)C=C(c2ccc3ncccc3c2)C1 | -2.57%
COc1ccc(-c2cc(=O)c3c(O)cc(O[C@@H]4O[C@H](CO[C@@H]5O[C@@H](C)[C@H](O)[C@@H](O)[C@H]5O)[C@@H](O)[C@H](O)[C@H]4O)cc3o2)cc1O | 3.3%
COc1cc(CNCc2cccs2)cc(Br)c1OC | -4.22%
CCCCn1nc(C(=O)Nc2cccc(C(=O)NC3CC3)c2)c2ccccc2c1=O | -27.4%
CC(=O)c1ccccc1NC(=O)C1CC(=O)N(c2ccc3c(c2)OCCO3)C1 (centres undefined) | -6.21%
COc1ccc(-n2nnnc2SCC(=O)NCc2cccs2)cc1 | -2.89%
Cc1ccccc1-c1cc(C(=O)NCC2CC2)n(CC2CC(c3cccnc3)=NO2)n1 (centres undefined) | 2.25%
CCOc1cccc2cc(C(=O)OCC(=O)Nc3c(C)cccc3CC)c(=O)oc12 | 17.6%
Cc1nc2ccccc2n1CC(O)c1ccccc1 (centres undefined) | 2.64%
CCN1C(=O)/C(=C\N2CCN(c3cccc(Cl)c3)CC2)SC1=S | -0.63%
Cc1c(/C=N\NC(=O)c2cc3ccccc3o2)c2ccccc2n1C | 33.1% (active)
c1ccc2cc(OCCN3CCCC3)ccc2c1 | 6.73%
O=C(Cc1ccc(-n2c(=O)[nH]c3ccccc3c2=O)cc1)N1CCN(c2cccc(Cl)c2)CC1 | 11.5%
CC(C)n1ncc2c(C(=O)NCc3ccccc3CN(C)C)cc(C3CC3)nc21 | 79.9% (active)
Cc1cc(C)cc(-c2nnc(SCC(=O)NC3CC3)o2)c1 | 5.88%
